Hedgehog inh = blocks Sonic Hedgehog signaling. Shh-LIGHT2 Gli-luciferase reporter, 30 h. inhibition, % (test concentration not listed). 2.1% of 22,000 active. AID 2313;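 active = mean inhibition across valid replicates above about 65%, limit read from the data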;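 also: pathway switched on by Shh-conditioned medium diluted 1 in 25 in low serum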
BJeLR viability = compounds reducing viability of BJeLR cells. BJeLR fibroblasts viability, CellTiterGlo ATP luminescence, 48 h; HRASV12, hTERT and SV40 LT/ST transformed. AID 2275. 0.64% of 30,000 active. viability loss activity score, % (no concentration beside the values); in the data active = viability loss activity score above about 50%;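 also: higher score means fewer live cells and less ATP luminescence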
MITF inhib = blocks MITF activity. TRPM1 promoter luciferase, luminescence, 24 h. inhibition, % (concentration not given with the values). 0.28% of 37,000 active. AID 2240; in the data active = inhibition above about 85%;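 also: human melanocyte line stably carrying TRPM1 promoter luciferase reporter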
YB-1 expression = YB-1 expression inhibition; U2OS, qRT-PCR YB-1 vs CDIP delta delta Cp, 16 h; stronger effect = higher value; zero = DMSO, each unit about twofold; delta delta Cp (YB-1 minus CDIP) (test concentration not listed); 0.37% of 30,000 active;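 active = delta delta Cp rounded down to an integer at or above 3, about 3 SD of DMSO wells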;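 also: higher means less YB-1 transcript or more CDIP transcript relative to DMSO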
* hit, by the source's call; ? = inconclusive; . = not tested or not shown; ! = a repeat was not active. The full list was thinned out, with hits kept by preference.

SMILES	Hedgehog inh	BJeLR viability	MITF inhib	YB-1 expression
C[C@@H]1CN([C@@H](C)CO)C(=O)c2cc(NC(=O)C3CCCCC3)ccc2O[C@H]1CN(C)C(=O)Nc1cccc2ccccc12	.	0	-2	5.6*
CC1CC(=O)[C@]2(C)CC[C@]3(C)C(C(=O)C(O)C4[C@@]5(C)CC[C@H](O)C(C)(C(=O)O)C5CC[C@]43C)C2C1C (stereo partly specified)	82*	106*	58	0.95
Cc1ccc(S(=O)(=O)Nc2ccc3c(c2)C(=O)N([C@H](C)CO)C[C@@H](C)[C@H](CN(C)C(=O)NC(C)C)O3)cc1	.	-1	-3	-0.15
S=C(c1nc2ccccc2[nH]1)N1CCOCC1	2	2	-9	5.2*
CC1(C)C(=O)C=C[C@@]2(C)C1CC(=O)[C@@]1(C)C3=CC(=O)O[C@@H](c4ccoc4)[C@]3(C)CCC12 (stereo partly specified)	-25	23	12	0.14
COc1ccc(N(C)S(=O)(=O)c2ccc3c(c2)CCN3C(=O)C2CCC2)c(OC)c1	.	-4	.	.
COc1ccc(-c2nc3ccccc3s2)cc1	-36	60*	70	-0.054
Cc1cc([N+](=O)[O-])nn1Cc1ccc(C(=O)Nc2ccc(CC#N)cc2)cc1	.	.	1	.
O=C(NCc1cccnc1)/C(=C\c1cccc(Oc2ccccc2)c1)S(=O)(=O)c1ccccc1	.	96*	.	.
O=C(COc1ccc(NS(=O)(=O)c2cccc3cccc(Cl)c23)cc1)N1CCOCC1	.	3	.	.
CCCc1c(C(=O)O)c(O)cc2c1C(=O)c1c(O)cccc1C2=O	0	2	8	0.0046
Cc1nc(-c2cc(C#N)c(SCCNS(=O)(=O)c3ccc(C(C)(C)C)cc3)nc2C)cs1	90*	-4	7	-0.65
Cc1cc(C(=O)Nc2cccc3c2O[C@@H](CN(C)S(=O)(=O)c2ccc(Cl)cc2)[C@@H](C)CN([C@H](C)CO)C3=O)n(C)n1	78*	-2	-43	0.48
O=C(Nc1ccc(NC(=O)c2ccccc2O)cc1)c1ccc(Cl)cc1	97*	-4	-11	0.12
C[C@@H]1CN([C@@H](C)CO)C(=O)c2cccc(NC(=O)Nc3ccccc3)c2O[C@H]1CN(C)Cc1ccc(C(F)(F)F)cc1	74*	8	40	-0.053
C[C@H]1CC[C@@H]2[C@@H](C(=O)c3c(O)c([C@]4(O)CC[C@@H](O)[C@H]5O[C@H]54)c[nH]c3=O)[C@@H](C)C=C[C@H]2C1	96*	54*	74	-0.36
O=C(/C=C/c1ccccc1)Nc1ccc(Oc2ccc(F)cc2F)nc1	.	10	.	.
CCCCCCCCCC/C=C\CCCCCCCc1cccc(O)c1C(=O)O	103*	-11	81	-0.068
C=C1C(C2(C)C=CC(=O)C(C)(C)C2CC(=O)OC)CC[C@@]2(C)[C@H](c3ccoc3)OC(=O)C3OC132 (stereo partly specified)	?	91*	66	0.62
C[C@]12CCC3c4ccc(O)cc4CCC3C1C[C@@H](O)[C@@H]2O (stereo partly specified)	?	4	2	0.054
C[C@H]1CN([C@@H](C)CO)C(=O)c2cc(NC(=O)Nc3ccc4c(c3)OCO4)ccc2O[C@H]1CN(C)CC1CCCCC1	.	-1	-2	-0.052
Cc1ccccc1C(=O)Nc1cccc(-c2cn3ccccc3n2)c1	.	5	.	.
COc1cc2c(c(N)c1OC)C(=O)/C(=C/c1cc(C)c(O)c(C)c1)C2	84*	22	-1	0.47
CCc1[nH]c(=S)c(C#N)c(-c2ccccc2)c1C(=O)OC	.	-4	.	.
C[C@H](CO)N1C[C@H](C)[C@@H](CN(C)S(=O)(=O)c2ccc(Cl)cc2)Oc2c(NS(=O)(=O)c3cccs3)cccc2C1=O	-8	0	4	0.29
COc1cc(C[C@@]2(O)C(=O)OC[C@@H]2Cc2ccc(OC)c(OC)c2)ccc1O	50	8	67	-0.14
O=C(CSc1nc2ccccc2s1)Nc1ccccc1C(=O)c1ccccc1	.	.	23	.

Source: PubChem BioAssay (Broad Institute)
